# Compound activity deposited in PubChem by National Center for Advancing Translational Sciences (NCATS).
# G9a block: inhibitors of human histone lysine methyltransferase G9a; hit rate 8.8% among 350,000; Q96KQ7; G9a H3K9 monomethylation, AlphaScreen, 2 h; Potency, µM (top dose mostly 102 µM), for inactives: at the top dose activity, negative = inhibition, usual class: inhibitors; AID 504332; also: % is scaled to controls: 0 for no effect and ±100 for the full control effect; nearly all actives have a fitted effect of over 75% in size
# Target sequence (Q96KQ7 913-1193 limits assumed): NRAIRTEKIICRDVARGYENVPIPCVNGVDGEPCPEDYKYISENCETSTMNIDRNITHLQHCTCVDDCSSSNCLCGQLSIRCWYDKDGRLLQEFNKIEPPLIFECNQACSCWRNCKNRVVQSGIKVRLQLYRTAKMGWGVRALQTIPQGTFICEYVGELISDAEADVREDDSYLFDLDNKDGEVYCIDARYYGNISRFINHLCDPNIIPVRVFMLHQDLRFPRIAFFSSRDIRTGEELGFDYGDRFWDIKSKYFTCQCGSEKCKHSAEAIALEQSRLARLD
#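 AlphaScreen read-out: biotin-H3K9 peptide (500 nM) methylation by 20 nM enzyme with 20 uM SAM, 2 h at room temperature after 15 min compound preincubation; anti-monomethyl H3K9 antibody plus donor/acceptor beads, 10 min dark.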
# HP1b chromo inh: HP1-beta chromodomain-methylated histone interaction inhibition; P83916; AlphaScreen HP1-beta / biotin-H3K9me3 peptide binding; Potency, µM (series often up to 114 µM), for inactives: at the top dose activity change, negative = inhibition, most hits filed as inhibitors; hit rate 0.56% among 390,000; also: nearly all actives have a fitted effect of over 70% in size
# Target sequence (P83916 whole entry, looked up): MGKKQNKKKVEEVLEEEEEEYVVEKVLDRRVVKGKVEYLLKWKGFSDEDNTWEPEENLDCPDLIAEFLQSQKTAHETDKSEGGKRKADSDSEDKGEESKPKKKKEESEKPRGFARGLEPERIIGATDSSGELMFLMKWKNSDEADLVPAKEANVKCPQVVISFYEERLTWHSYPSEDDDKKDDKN
#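 AlphaScreen: HP1-beta (50 nM) preformed 30 min with biotin-H3(1-18)K9me3 peptide (50 nM) in PBS pH 7.4, 0.01% Tween-20. Compound added for 30 min at RT, then streptavidin donor/nickel chelate acceptor beads (10 ug/mL) for 30 min.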
# Sfp PPTase inh: Sfp phosphopantetheinyl transferase inhibition. Q9F4F7. Biochemical Sfp PPTase activity, qHTS. Potency, µM, for the others: largest response in the series, negative = inhibition, hits mostly inhibitors. hit rate 3.5% among 310,000;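 also: the enzyme is Sfp with the accession as filed and its product quenches rhodamine fluorescence; 0% = enzyme reaction without inhibitor and -100% = no enzyme wells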
#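 Buffer: 50 mM Hepes-Na pH 7.6, 10 mM MgCl2, 0.01% Nonidet P-40, 0.01% BSA. Enzyme 15 nM, pre-exposed to compound 15 min; substrates then added and fluorescence change tracked over 30 min.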
# JMJD2A Tudor: JMJD2A Tudor domain (human) inhibition | O75164 | AlphaScreen JMJD2A-Tudor / H3K4me3 peptide binding | Potency, µM (titrated, usually from 114 µM), for the others: at the highest dose activity change, negative = inhibition, usual class: inhibitors | hit rate 4.4% among 390,000 | AID 504339; also: % is scaled to controls: 0 for no effect and ±100 for the full control effect; nearly all actives have a fitted effect of over 50% in size
# BAZ2B block: inhibitors of human BAZ2B bromodomain; Q9UIF8; AlphaScreen BAZ2B-H3K14Ac peptide displacement; Potency, µM (doses to about 114 µM), for inactives: at the highest dose activity change, negative = inhibition, actives largely listed as inhibitors; hit rate 4.4% among 360,000; also: % is scaled to controls: 0 for no effect and ±100 for the full control effect; nearly all actives have a fitted effect of over 60% in size
#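 AlphaScreen displacement of biotin-H3(5-23)K14Ac peptide (50 nM final) from BAZ2B (50 nM final) in PBS pH 7.4, 0.01% Tween-20; complex preformed 30 min RT, then compounds (top 110 uM) 30 min RT, beads 20 min dark.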
# * marks the source's active call; other numbers are inactive results; ? = inconclusive; . = no result shown; [ ] = another dose, or the depositor's remark. A selection: hits, their analogues and other compounds. The true share with any hit is near 12%. Calls follow the shape of the dose curve; as a rule, active = well fitted curve in the direction sought with a large enough effect; inconclusive = small, poorly fitted or top-dose-only effect, or another doubt; inactive = no such curve, though single readings can be large; an effect the other way counts as inactive or inconclusive. Potency is read from the fitted curve at half-maximal effect.
SMILES,G9a block,HP1b chromo inh,Sfp PPTase inh,JMJD2A Tudor,BAZ2B block
CCc1ccc2[nH]c(=O)c(CN(Cc3ccccc3OC)Cc3nnnn3Cc3ccco3)cc2c1,?,-4%,-18%,-32%,-9%
C/C(=N\Nc1nc(C(C)(C)C)cs1)c1ccccc1,71µM*,2%,-16%,?,?
C=CCOC(=O)C1=C(C)OC(N)=C(C#N)C1c1c(C)nn(-c2ccccc2)c1Cl (stereo not drawn),-12%[59 µM],-7%,3%,-30%,-26%
CCN(C(=O)CSc1nnc(COc2ccccc2F)n1N)C1CCS(=O)(=O)C1 (stereo not drawn),34%,24%,10%,-1%,20%
CC(=O)Nc1ccc(/C=N/NC(=O)c2cc(-c3ccco3)nc3ccccc23)cc1,.,15%,8%,-10%,-7%
O=C(COc1ccc2c(c1)OCO2)Nc1nnc(Cc2ccccc2)s1,18µM*,?,-91%,-16%,-9%
O=C(COc1ccc2c(c1)CCC2)N1CCc2ccccc21,-3%[59 µM],?,-6%,40µM*,1%
COc1ccc(/C=N/c2oc(C)c(C)c2C#N)c(OC)c1,50µM*,32%,-5%,12%,-8%
Cc1ccsc1/C=C1/CN(C)Cc2c1nc1ccccc1c2C(=O)O,.,13%,?,-11%,-19%
Cc1ccc(N(C)S(=O)(=O)c2cccc(C(=O)OCC(=O)N3CCCC(C)C3)c2)cc1 (stereo not drawn),-26%[2.33 µM],24%,.,-8%,-6%
COC(=O)c1ccccc1S(=O)(=O)N(Cc1ccco1)Cc1cc2cc(OC)ccc2[nH]c1=O,?,28%,22µM*,-3%,-33%
CN(Cc1ccccc1NS(=O)(=O)c1ccc(Cl)cc1)C1CCCCC1,-31%,40%,7%,-4%,.
O=C1NN(c2ccccc2)C(=O)/C1=C\c1ccccc1OCC(=O)N1CCOCC1,45µM*,26%,?,-2%,-31%
CCOC(=O)c1sc(=S)[nH]c1C,.,?,.,14µM*,.
CC(C)CC(=O)N[C@H](C(=O)N[C@H](C(=O)N[C@@H](CC(C)C)[C@H](O)CC(=O)N[C@@H](C)C(=O)N[C@@H](CC(C)C)[C@H](O)CC(=O)O)C(C)C)C(C)C,10%[21.5 µM],.,2%,.,.
CCOC(=O)N1CCN(C(=O)Cn2ncc3ccccc32)CC1,13%[59 µM],-6%,8%,79µM*,12%
Nc1nc(N)c2[nH]c(=S)[nH]c2n1,.,?,.,3.5µM*,.
CN(C)C(=O)c1nc2ccccc2s1,12%[59 µM],47%,8%,-1%,8%
O=S(NCc1ccccc1)C12CC3CC(CC(C3)C1)C2 (stereo not drawn),-26%[12.7 µM],18%,18%,-14%,8%
OC1(c2cccs2)CN(c2ccccc2)C2=[N+]1CCCC2 (stereo not drawn),-47%,33%,19%,2%,.
COC(=O)c1sccc1NC(=O)CSc1ccc(Cl)cc1,285%,110%,4%,67%,64%[57.1 µM]
FC(F)(F)c1cccc(OCCN2CCN(Cc3ccccc3)CC2)c1,11µM*,?,35µM*,0.89µM*,50µM*
O=C(NCCc1ccc(Cl)cc1)C1COc2ccccc2C1 (stereo not drawn),-3%[59 µM],25%[57 µM],.,-10%,0%
CCCN1C(=O)CC(C(=O)OC)=C1C,1%[12.7 µM],21%,13%,0%,2%
CCN(CC)C(=O)CSc1nc2cc3c(cc2c(=O)n1Cc1ccc(OC)cc1)OCO3,?,18%,13%,79µM*,56µM*
SMILES,G9a block,HP1b chromo inh,Sfp PPTase inh,JMJD2A Tudor,BAZ2B block
Cc1cccc(NCc2ccc(O)c3ncccc23)c1C,0.4µM*,-4%,27%,?,56µM*
COc1ccc(Cl)cc1NC(=O)Cn1cc(C(=O)c2ccc(C)cc2)c(=O)c2ccc(C)nc21,-1%[59 µM],11%,.,-10%,8%[57.1 µM]
O=C(O)C1(C(=O)O)CCC1.[NH2-].[NH2-].[Pt+2],.,.,6.3µM*,.,.
O=C(CCN1CCCCC1)c1ccc2c(c1)OCCO2,8.9µM*,3%,-14%,-15%,6%
Cc1ccc(S(=O)(=O)Oc2cccc([N+](=O)[O-])c2)cc1,.,4%,.,-30%,.
C=CC(C1=CC(=O)C=CC1=O)c1ccccc1 (stereo not drawn),?,.,-34%,.,.
CCOC(=O)CNC(=O)c1c2c(nc3ccccc13)CCCC2,.,22%,11%,-6%,-1%
CC1=C(C(=O)N2CCOCC2)C(c2ccc(C)cc2)NC(=S)N1 (stereo not drawn),40µM*,32%,50µM*,-16%,-2%
COc1cccc(/C(O)=C2/C(=O)C(=O)N(CCN3CCOCC3)C2c2cccs2)c1 (stereo not drawn),45µM*,14%,3%,?,-4%
Cc1cccc(CSCCNC(=O)c2ccc(CN3CCOCC3)cc2)c1,6%[59 µM],15%,-6%,-8%,-2%
O=C(Nc1cccc(S(=O)(=O)NC2=NCCCCC2)c1)c1cc(-c2ccco2)nc2ccccc12,?,?,5µM*,-20%,?
c1ccc(CSc2nnc(-c3c[nH]c4ccccc34)o2)cc1,1%,34%,?,-15%,-14%
N#CC1(NC(=O)CSc2n[nH]c(-c3ccccc3)n2)CCCCC1,8.9µM*,32%,.,-10%,-3%
CCOC(=O)C1C(=O)NCC2CCCC21 (stereo not drawn),12%[12.7 µM],27%,6%,-3%,6%
O=C(Nc1nnc(SCC(=O)N2CCCCC2)s1)C1CCCCC1,4µM*,14%,-13%,-33%,-1%
CC(Oc1ccc(F)cc1)C(=O)Nc1ccc(N2CCOCC2)cc1N1CCOCC1 (stereo not drawn),56µM*,4%,.,-16%,-34%
CCN(CC)C(=O)Nc1ccc2c(c1)N(Cc1ccccc1)C(=O)c1ccccc1S2,-45%[59 µM],28%,.,-2%,-2%
CCOC(=O)CSc1nc(C)cc(C)n1,?,30%,-3%,-12%,10%
CCOc1cc(C(=O)CCC(=O)OCC(=O)Nc2ccc(C)c(S(=O)(=O)N(C)C)c2)ccc1O,-15%,27%,11%,-14%,?
NN/C(=C\[N+](=O)[O-])Nc1ccccc1,20µM*,14%,-14%,-31%,56µM*
CCOC(=O)c1c(-c2ccccc2)oc2ccc(O)cc12,-22%[0.501 µM],37%,40µM*,-6%,71µM*
COc1ccc(CC(=O)NC(C)c2ccc3ccccc3c2)cc1 (stereo not drawn),20%,39%,11%,-7%,-32%
O=C(O)CN1CCN(Cc2ccc(F)cc2Cl)C1=O,25µM*,23%,7%,-12%,-31%
COc1cc(NC(=O)c2ccc3c(=O)n(Cc4ccco4)c(=S)[nH]c3c2)cc(OC)c1OC,?,11%,?,-17%,-9%
COc1ccc(CCC(=O)NCc2cn3ccccc3n2)cc1,?,49%,-2%,-15%,-12%
CN(C)c1ccc(N/C(N)=N/c2nc(C(F)(F)F)cc(C(F)(F)F)n2)cc1,13µM*,-17%,5%,-26%,?
Cc1ccc(-c2nc3c(=O)n(C)c4ccccc4c3o2)cc1,-8%,10%,11%,-10%,-8%
